# High-throughput results deposited in PubChem by several laboratories.
# PG9 Ab binder: binds the HIV-1 gp120 antibody PG9; TR-FRET gp120-PG9 antibody binding; inhibition, % at 6.7 µM; 360,000 compounds, 0.43% hits; AID 624416; in the data active means inhibition above about 8.5%
# VLA-4 inh: inhibition in a human VLA-4 binding assay. P13612. VLA-4 expressing cells, ligand binding flow cytometry. inhibition, % (about 7 µM as worked out from the volumes in the protocol). 330,000 compounds, 0.2% hits. AID 2557; in the data active means inhibition above about 50%
# Target sequence (P13612 whole entry, looked up): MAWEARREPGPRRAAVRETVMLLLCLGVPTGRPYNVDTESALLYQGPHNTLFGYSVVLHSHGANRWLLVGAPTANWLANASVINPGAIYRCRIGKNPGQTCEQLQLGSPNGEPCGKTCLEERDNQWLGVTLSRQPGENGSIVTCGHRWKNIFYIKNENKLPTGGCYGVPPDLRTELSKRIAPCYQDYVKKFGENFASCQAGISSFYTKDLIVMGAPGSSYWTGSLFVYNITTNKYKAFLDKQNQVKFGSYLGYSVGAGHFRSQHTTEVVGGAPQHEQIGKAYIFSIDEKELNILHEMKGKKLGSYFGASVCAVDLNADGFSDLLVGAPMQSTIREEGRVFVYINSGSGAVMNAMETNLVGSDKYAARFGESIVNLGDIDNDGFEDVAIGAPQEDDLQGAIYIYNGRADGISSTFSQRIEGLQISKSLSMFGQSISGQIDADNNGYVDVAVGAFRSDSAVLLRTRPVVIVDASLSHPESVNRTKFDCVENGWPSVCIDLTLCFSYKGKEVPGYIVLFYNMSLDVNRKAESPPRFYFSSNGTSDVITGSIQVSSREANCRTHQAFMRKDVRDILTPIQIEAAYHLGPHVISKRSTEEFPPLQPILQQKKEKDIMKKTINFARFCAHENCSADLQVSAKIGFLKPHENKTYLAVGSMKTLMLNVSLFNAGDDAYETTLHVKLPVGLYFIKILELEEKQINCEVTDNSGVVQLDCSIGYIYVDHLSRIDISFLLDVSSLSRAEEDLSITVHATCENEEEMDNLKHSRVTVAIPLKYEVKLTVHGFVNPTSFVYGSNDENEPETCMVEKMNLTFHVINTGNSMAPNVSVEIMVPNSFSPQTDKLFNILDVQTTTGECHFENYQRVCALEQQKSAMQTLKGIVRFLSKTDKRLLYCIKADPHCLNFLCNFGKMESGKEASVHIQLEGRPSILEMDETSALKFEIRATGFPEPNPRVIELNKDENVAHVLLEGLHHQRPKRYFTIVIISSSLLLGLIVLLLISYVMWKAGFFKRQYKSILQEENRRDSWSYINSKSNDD
# Granule exo inh: blocks lytic granule exocytosis; TALL-104 LAMP-1 surface exposure, flow cytometry; cells stimulated with thapsigargin and PMA; inhibition, % at 10 µM; 360,000 compounds, 0.66% hits; AID 651702;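 active means inhibition above about 55%, limit read from the data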
# Rev-erbA mod: modulators of human Rev-erb alpha DNA binding; Rev-erbα–FITC-DNA binding, fluorescence polarization, 90 min; 370,000 compounds, 0.79% hits; P20393; activity, % at 10 µM;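 active means activity above about 14%, limit read from the data; passing the limit was not always enough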
# ABCB6 inh 2: inhibitors of human ABC transporter ABCB6. Q9NP58. K562-ABCB6 porphyrin accumulation, flow cytometry, 1 h; hits give low values. fluorescence ratio to DMSO, % at 10 µM. 360,000 compounds, 0.19% hits. AID 602162;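 active means fluorescence ratio to DMSO below 75%, the collection mean minus 3 SD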;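 further: signal is porphyrin accumulated inside mitochondria; lower ratio means ABCB6 inhibition with less porphyrin fluorescence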
# Granule exo CP1: blocks lytic granule exocytosis | shares compounds with Granule exo inh | TALL-104 cells, LAMP-1 externalization, flow cytometry; stimulated with PMA plus thapsigargin | inhibition, % at 10 µM | 1,500 compounds, 11% hits | AID 651954; in the data active means inhibition above about 60%
# A number is an active result; 0 = inactive; - = no result given. Sampled rows, rich in hits. Any-hit rate of the full collection: about 2%.
SMILES,PG9 Ab binder,VLA-4 inh,Granule exo inh,Rev-erbA mod,ABCB6 inh 2,Granule exo CP1
C=CCN=C1NC(c2ccc(Cl)cc2)C(C(=O)OC)=C(C)N1Cc1ccccc1C(F)(F)F (configuration not stated),0,-,-,0,-,-
COc1ccc(C(=O)OC(C)C(=O)NC(C)CCc2ccccc2)c(OC)c1 (configuration not stated),0,0,58.4,0,0,0
Cc1ccc(S(=O)(=O)n2ccc3c(OCCOCCNCc4ccc(F)cc4)cccc32)cc1,0,0,75,0,0,69
COc1cc(SC)ccc1C(=O)NCCc1c[nH]c2ccccc12,0,0,62,0,0,0
CC(C)c1ccc(NC(=O)[C@H](NC(=O)[C@@H]2Cc3ccccc3CN2)c2ccccc2)cc1,0,0,59.4,0,0,0
O=C(COC(=O)c1n[nH]c2ccccc12)NC(=O)NC1CCCC1,0,0,0,0,0,-
CCOC(=O)C1(CCOc2ccccc2)CCN(Cc2cc(OC)ccc2OC)CC1,0,0,83.7,0,0,0
CC(=O)Oc1cc(C)c(Cl)c2c(OC(C)=O)cc(C(C)=O)c(O)c12,0,-,-,0,-,-
CCOC(=O)C1(CCOc2ccccc2)CCN(Cc2ccc(F)c(OC)c2)CC1,0,0,72.1,0,0,0
COc1ccc(Cn2ccc3ccc(-c4ccc5ccn(C(=O)c6ccccc6)c5c4)cc32)cc1,-,-,-,0,-,-
COC(=O)C1=C(C)N(Cc2cccc(C(F)(F)F)c2)C(=NCc2ccc3c(c2)OCO3)NC1c1cccc(Cl)c1 (configuration not stated),0,-,-,0,-,-
CCOc1ccc(C(CC(=O)O)NC(=O)c2sc3ccccc3c2Cl)cc1 (configuration not stated),0,0,0,0,0,-
CCn1nc(C)cc1C(=O)NC1CCCc2c1cnn2-c1ccc(C)c(C)c1 (configuration not stated),0,0,60,0,0,0
CCOc1cccc(CN2CCCC(N3CCN(c4cccc(Cl)c4)CC3)C2)c1O (configuration not stated),0,0,66,0,0,0
O=c1[nH]c2ccc(S(=O)(=O)N3CCCC3)cc2o1,-,-,-,0,-,-
O=C1ON=C(c2ccccc2)/C1=C/c1ccc(-c2ccccc2[N+](=O)[O-])o1,0,0,70,0,0,99
Cc1ccc(NC(=O)N2CC(C)OC(C)C2)cc1[N+](=O)[O-] (configuration not stated),0,-,-,0,-,-
CN(C)c1ccc(C(C(=O)NCc2ccccc2)N(Cc2ccco2)C(=O)c2snc(C(N)=O)c2N)cc1 (configuration not stated),0,0,99,0,0,0
O=C(NCC1CCCO1)c1nn2c(C(F)(F)F)cc(-c3ccco3)nc2c1Cl (configuration not stated),0,0,0,0,0,-
CCOC(=O)c1c(NC(=O)CN2C(=O)NC3(CCCCC3)C2=O)sc(C)c1-c1ccc(C)cc1,0,0,0,0,0,-
COc1ccc(CN2CCC(N(CCc3ccccc3)Cc3ccccc3)CC2)c(OC)c1,0,0,59.5,0,0,0
CC(C)C[C@H](NC(=O)c1nccs1)C(=O)N1CCC[C@H]1C(=O)NCc1ccccc1,0,-,-,0,-,-
COC(=O)c1ccccc1S(=O)(=O)N1CCC(C(=O)OCC(=O)NCC(F)(F)F)CC1,0,0,96,0,0,0
COc1ccc(Cn2ccc3ccc(-c4ccc5ccn(C(=O)C6CCCCC6)c5c4)cc32)cc1,-,-,-,0,-,-
COc1ccc(OC)c(CNS(=O)(=O)c2ccccc2Br)c1,0,-,-,0,-,-
SMILES,PG9 Ab binder,VLA-4 inh,Granule exo inh,Rev-erbA mod,ABCB6 inh 2,Granule exo CP1
Cc1ccc(NC(=O)Cn2ncn3c(cc4ccccc43)c2=O)cc1F,0,0,106.0,0,0,0
CCOc1cc(CNCc2ccccc2)ccc1OCc1ccc(Cl)cc1,0,0,90,0,0,0
COc1cccc(-c2nc(NC(C)(C)C)c3ccccc3n2)c1O,0,0,56.4,0,0,0
CC(NC(=O)CC12CC3CC(CC(C3)C1)C2)C(=O)O (configuration not stated),0,0,63.3,0,0,0
CC(=O)Nc1ccc2sn(-c3ccccc3)c(=O)c2c1,0,-,60,0,0,94
Cc1ccc(Nc2nc(C(=O)N3CCC(C(=O)NCc4ccccc4)CC3)cs2)cc1,0,0,65.2,0,0,0
OC(COC(c1ccccc1)c1ccccc1)CN1CCN(c2cccc(Cl)c2)CC1 (configuration not stated),0,0,68,0,0,0
O=[N+]([O-])c1ccccc1-c1ccc(/C=N/n2cnnc2)o1,0,0,0,0,0,-
CCn1c(SCC(=O)NCc2ccccc2)nc2ccccc2c1=O,0,0,0,0,0,-
Cc1cc(C)n(-c2nc(NCCN(C)C)c3c4c(sc3n2)CCCC4)n1,0,0,94,0,0,0
Fc1cccc(CNc2ncnc3ccc(-c4ccc5c(c4)OCO5)cc23)c1,0,0,65.0,0,0,0
Cc1cc(NC(=O)CSc2nc3ccccc3c(=O)n2Cc2ccccc2)no1,0,0,0,0,0,-
C=CCOc1ccccc1CN1CCC(CO)(CCOc2ccccc2)CC1,0,0,69.3,0,0,0
C=CCc1ccc(OCC(O)CN2CCC(Cc3ccccc3)CC2)c(OC)c1 (configuration not stated),0,0,56,0,0,0
CN(CCOc1ccccc1)C(=O)CCc1nc2sc3c(c2c(=O)[nH]1)CCCC3,0,0,0,0,0,-
CC(C)(C)[C@@H]1COC(=O)[C@@H](Cc2ccc(F)cc2)C/C=C\C[C@H](CC(=O)N(CCO)Cc2ccccc2)C(=O)N1,0,0,57,0,0,0
CCC1C(=O)C(CC)C(c2ccccc2)NC1c1ccccc1 (configuration not stated),0,0,60.6,0,0,0
O=[N+]([O-])c1ccc(N2CCN(Cc3ccccc3)CC2)s1,0,0,0,0,0,-
CCOC(=O)C1(CCOc2ccccc2)CCN(Cc2ccc(C(=O)OC)cc2)CC1,0,0,0,0,0,-
Cc1ccc(N2CCN(S(=O)(=O)c3ccc4oc(=O)ccc4c3)CC2)c(C)c1,0,0,86.4,0,0,0
CCOC(=O)C1Nc2ccc(C)cc2C2C=CCC12 (configuration not stated),0,-,0,0,0,-
Cc1cccc(NC2=C(NCCO)C(=O)c3ccccc3C2=O)c1,0,0,0,0,0,-
COc1ccc(-n2c(SCC(=O)NNC(=S)Nc3ccc(C)cc3)nnc2-c2ccccc2)cc1,-,-,-,0,-,-
CCN(CC)C(=O)Nc1c(C)n(C)n(-c2ccccc2)c1=O,0,0,0,0,0,-
CN(Cc1ccccc1)Cc1cc(=O)oc2ccccc12,0,-,0,0,0,-
CCOC(=O)c1sc(NC(=O)c2ccc(OC)cc2)nc1C,0,0,0,0,0,-
N#CCC[C@@H]1CC[C@]2(CCCN(C(=O)c3ccc4ccccc4n3)C2)O1,-,-,-,0,-,-
